In the supplement of paper PMC9694430:

Key:
Assay in all cases: thermal shift delta Tm vs DMSO control; higher = stronger stabilization (binding)
Settings in all cases: 12.5 µM; protein concentration 2 µM
[1] = test system: LOC_OS04G57630-cb004
In short: (§1)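 Compounds dissolved in DMSO were added to purified rice kinase domain constructs, which had been expressed in E. coli, for differential scanning fluorimetry. Each well held 19.5 μl of 2 μM kinase in 100 mM potassium phosphate pH 7.5, 150 mM NaCl, 10% glycerol and 5 × SYPRO Orange. Fluorescence was followed from 25°C to 95°C at a rate of 0.05°C/s. Shifts in Boltzmann-fitted melting temperature are triplicate means relative to DMSO-only protein.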

[2] = test system: LOC_OS05G07850-cb002
In short: as §1

[3] = test system: LOC_OS05G16824-cb004
In short: as §1

[4] = test system: LOC_OS05G28520-cb001
In short: as §1

[5] = test system: LOC_OS05G30820-cb001
In short: as §1

[6] = test system: LOC_OS05G43570-cb004
In short: as §1

[7] = test system: LOC_OS06G16330-cb003
In short: as §1

[8] = test system: T1, LOC_OS06G22820-cb001
T1 sequence (whole entry): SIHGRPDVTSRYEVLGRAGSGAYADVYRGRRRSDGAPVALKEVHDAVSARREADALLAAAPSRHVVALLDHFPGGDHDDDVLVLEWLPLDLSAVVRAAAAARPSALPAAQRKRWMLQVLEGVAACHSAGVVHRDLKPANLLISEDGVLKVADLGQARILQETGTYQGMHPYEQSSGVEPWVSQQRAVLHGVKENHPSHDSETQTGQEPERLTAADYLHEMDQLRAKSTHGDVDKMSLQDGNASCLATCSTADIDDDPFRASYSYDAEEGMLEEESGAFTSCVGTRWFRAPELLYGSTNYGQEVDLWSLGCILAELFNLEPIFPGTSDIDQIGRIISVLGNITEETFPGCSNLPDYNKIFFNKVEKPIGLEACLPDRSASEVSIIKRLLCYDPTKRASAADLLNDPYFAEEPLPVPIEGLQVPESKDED
In short: as §1

[9] = test system: LOC_OS07G06570-cb004
In short: as §1

[10] = test system: LOC_OS07G07230-cb001
In short: as §1

Chain of LOC_OS06G16330-cb003 (as listed by the source): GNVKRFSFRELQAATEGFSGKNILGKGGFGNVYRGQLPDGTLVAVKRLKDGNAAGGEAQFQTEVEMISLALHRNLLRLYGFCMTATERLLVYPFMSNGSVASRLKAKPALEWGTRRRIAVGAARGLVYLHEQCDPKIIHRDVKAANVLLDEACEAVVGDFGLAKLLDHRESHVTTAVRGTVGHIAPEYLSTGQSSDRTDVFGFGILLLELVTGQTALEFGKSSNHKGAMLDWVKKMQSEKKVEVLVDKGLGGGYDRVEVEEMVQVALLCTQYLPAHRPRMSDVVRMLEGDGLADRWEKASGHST

Row | Compound | thermal shift delta Tm [1] | thermal shift delta Tm [2] | thermal shift delta Tm [3] | thermal shift delta Tm [4] | thermal shift delta Tm [5] | thermal shift delta Tm [6] | thermal shift delta Tm [7] | thermal shift delta Tm [8] | thermal shift delta Tm [9] | thermal shift delta Tm [10]
1 | COc1cc(C(=O)N2CCC(N3CCN(C)CC3)CC2)ccc1Nc1ncc2c(n1)N(C)c1ccccc1C(=O)N2C | 0.47 °C | 4.15 °C | -2.69 °C | 0.06 °C | 0.42 °C | -1.79 °C | 0.93 °C | 0.32 °C | 0.88 °C | 0.74 °C
2 | CCCCOc1c(C(=O)c2c(F)cc(C)cc2F)c[nH]c2nncc1-2 | 0.1 °C | 5.8 °C | -1.11 °C | -0.07 °C | 0.47 °C | 0.9 °C | 0.88 °C | 1.75 °C | 0.61 °C | -0.1 °C
3 | Cc1cc(C)c(/C=C2\C(=O)Nc3ccccc32)[nH]1 [Semaxanib (SU5416)] | 0.62 °C | 6.49 °C | 8.99 °C | 0.65 °C | 0.48 °C | 0.37 °C | 6.54 °C | 0.6 °C | 1.4 °C | -0.2 °C
4 | O=c1cc(N2CCOCC2)oc2c(-c3ccc4c(c3)OCCO4)csc12 | 0.03 °C | 6 °C | 1.81 °C | -0.12 °C | 0.24 °C | 0.13 °C | 0.18 °C | 0.4 °C | 1.45 °C | 0.63 °C
